Results filed as inconclusive are left out. Activity calls are given as the source filed them. Calls come from the whole dose curve; as a rule, active = well fitted inhibition curve with a large enough effect; inconclusive = small, poorly fitted or top-dose-only effect; inactive = flat fitted curve, though single readings scatter.
test system: Zika virus NS2B-NS3 protease; experiment: Primary screen GU AMC qHTS for Zika virus inhibitors (AID 1347154); details: Zika NS2B-NS3 unlinked protease, AMC fluorogenic substrate; series mostly up to 54.1 µM; activity change, negative = inhibition: at the top concentration;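 note: 0% = no-inhibitor control and -100% = no-enzyme control; nearly all actives have a fitted effect of over 70% in size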
Description: Avindra Nath, Ph.D., National Institute of Neurological Disorders and Stroke (NINDS), Bethesda, MD
Radhakrishnan Padmanabhan, Ph.D., Georgetown University (GU), Washington D.C.
Zika Virus causes congenital defects, including microcephaly and is associated with Guillain-Barre syndrome, eningoencephalitis and myelitis in infected adult. […] Using a target-based approach, we hope to establish a screening paradigm to uncover novel, cell-active NS2B-NS3 protease (Zika Virus) specific inhibitors from NCATS' collection of small molecules using qHTS.
Early Translation Branch (ETB)
National Center for Advancing Translational Sciences (NCATS), Rockville, MD
National Institute of Health (NIH), Bethesda, Maryland
Padmanabhan lab provided the NS2B hydrophilic domain and NS3 protease domain in a noncovalent complex used for the unlinked assay. Control compound aprotinin is obtained from Thermo Scientific (#78432; Waltham, Massachusetts). NS2B-NS3 AMC substrate (Bz-Nle-Lys-Arg-Arg-AMC; Nle-KRR-AMC) purchased from Bachem (#I-1995; Torrance, CA). Ac-VKTGKR-AMC purchased from Genscript or Bachem, Ac-FAAGKR-AMC purchased from Genscript, Ac-GLVKRR-AMC purchased from Genscript, Ac-LKKR-AMC purchased from Genscript.
GU AMC unlinked NS2B-NS3 protease qHTS protocol
Briefly, 3 microL of Zika virus unlinked NS2B-NS3 protease (25 nM for linked final concentration), in assay buffer (10 mM Tris-HCl pH 8.0 with 0.01% Tween 20) was dispensed into a 1,536-well solid-bottom black plate (Greiner Bio One, Monroe, NC). […] Plates were then read immediately on a ViewLux High-throughput CCD imager (PerkinElmer, Waltham, MA) equipped with standard UV fluorescence optics (340(30) nm excitation, 450(20) nm emission) then incubated (room temperature, protected from light) for 15 minutes (~20% conversion). The change in fluorescence intensity over the 15-minute reaction period was normalized against no-inhibitor and no-enzyme controls and the resulting percent inhibition data were fitted to a 4-parameter Hill equation. Aprotinin was used as the intraplate control.

Structure (SMILES) | activity change, negative = inhibition | Potency
O=C1c2ccccc2CCC1CNCCc1ccc(O)cc1 (stereo not given) | 13.1% (inactive) | –
O=C(O)C1NCCN(C(=O)c2ccc3c(ccc4ccccc43)c2)C1C(=O)O (stereo not given) | 0.156% (inactive) | –
Cc1cc([C@](C)(N)C(=O)O)ccc1P(=O)(O)O | 7.02% (inactive) | –
C/C=C1\C2C=C(C)CC1(N)c1ccc(=O)[nH]c1C2 (stereo not given) | 10.1% [at 104 µM] (inactive) | –
COc1ccc2c(c1)c(CC(=O)N1CCOCC1)c(C)n2C(=O)c1ccc(Cl)cc1 | – | inactive
Nc1ncnc2c1ncn2C1O[C@H](COP(=O)(O)O)[C@@H](O)[C@H]1O (stereo not given in full) | 14.4% (inactive) | –
CCCCCCCC/C=C\C/C=C\C/C=C\CCCC(=O)NCCO | 9.89% [at 6.83 µM] (inactive) | –
NCCCCCCNS(=O)(=O)c1cccc2ccccc12 | 25.3% (inactive) | –
C[N+]1(Cc2ccccc2)CCC(C(=O)OCC2CCCC2)CC1 (stereo not given) | 6.92% (inactive) | –
C[N+]1(C)CCc2cc3c(cc2[C@@H]1[C@@H]1C(=O)Oc2c1ccc1c2OCO1)OCO3 | – | inactive
NCCNC(=O)Cc1ccc(NC(=O)Cc2ccc(Nc3ncnc4c3ncn4[C@@H]3O[C@H](CO)[C@@H](O)[C@H]3O)cc2)cc1 | -3.42% (inactive) | –
O=C1c2ccccc2CC[C@H]1CNCCc1ccc(O)cc1 | -2.47% (inactive) | –
N#Cc1cc2c(OCC(O)CN3CCN(C(c4ccccc4)c4ccccc4)CC3)cccc2[nH]1 (stereo not given) | – | inactive
CCCCC/C=C\C/C=C\C/C=C\C/C=C\CCCC(=O)O | 3.96% [at 6.83 µM] (inactive) | –
N=C(C[C@@H](O)COc1ccccc1-c1ccccc1)N1CCCCC1 | 2.97% (inactive) | –
COc1ccccc1N1CCN(C[C@@H]2CN3C(=O)N(C)c4ccccc4C3=N2)CC1 | -3.16% (inactive) | –
O=C(O)c1ccncc1 | 4.68% (inactive) | –
CC[N+](CC)(CC)CCOc1ccc(/C=C\c2ccccc2)cc1 | -11.7% (inactive) | –
c1ccc2[nH]c(NCCCc3cnc[nH]3)nc2c1 | 11.8% (inactive) | –
COc1ccc2c(c1)CCC1[C@@H]2CCC2(C)[C@@H](NCCCCCCN3C(=O)C=CC3=O)CC[C@@H]12 (stereo not given in full) | 13.9% (inactive) | –

Structure (SMILES) | activity change, negative = inhibition | Potency
OC(CN1CCNCC1)Cn1c2ccc(Br)cc2c2cc(Br)ccc21 (stereo not given) | 12.9% (inactive) | –
CC1=C(\C=C/C(C)=C/C=C\C(C)=C\C(=O)O)C(C)(C)CCC1 | – | inactive
C=CC1CN2CCC1C[C@H]2C(O)c1ccnc2ccc(OC)cc12 (stereo not given in full) | – | inactive
CS(=O)(=O)Nc1c(O)ccc2c1CCCC2C1=NCCN1 (stereo not given) | 7.62% (inactive) | –
COC(=O)C1=C(C)NC(C)=C([N+](=O)[O-])[C@H]1c1ccccc1C(F)(F)F | 11.4% (inactive) | –
CCCCN1CCC[C@@H]1CNC(=O)c1cc(C#N)c2ccccc2c1OC | -3.02% (inactive) | –
N[C@@H](Cn1ccc(=O)n(Cc2ccccc2C(=O)O)c1=O)C(=O)O | -1.08% (inactive) | –
CCCCNC(=O)[C@@H]1Cc2ccccc2N1C(=O)[C@H](N)CC | 8.97% (inactive) | –
O=C(C1CCCCC1)N(CCN1CCN(c2ccccc2CO)CC1)c1ccccn1 | 6.58% (inactive) | –
COc1ccc2[nH]c(C(=O)c3ccccc3)cc2c1 | 10.1% (inactive) | –
O=Cc1c2[nH]c3ccccc3c2cc2[nH]c3ccccc3c12 | – | inactive
CCOC(=O)C1CSC(Cc2ccc(OCc3ccc([N+](=O)[O-])cc3)cc2)N1 (stereo not given) | 2.43% (inactive) | –
CC[C@H](C)[C@H](NC(=O)[C@H](C)NC(=O)[C@H](CC(N)=O)NC(=O)[C@H](CCCCN)NC(=O)[C@H](Cc1ccccc1)NC(=O)[C@H](CC(C)C)NC(=O)[C@@H](NC(=O)[C@@H](NC(=O)[C@H](CC(C)C)NC(=O)[C@@H]1CCCN1C(=O)[C@@H](NC(=O)[C@H](CCC(N)=O)NC(=O)[C@H](CO)NC(=O)[C@H](CCCCN)NC(=O)[C@H](CCC(=O)O)NC(=O)[C@H](CO)NC(=O)[C@@H](NC(=O)[C@H](CCSC)NC(=O)[C@H](Cc1ccccc1)NC(=O)CNC(=O)CNC(=O)[C@@H](N)Cc1ccc(O)cc1)[C@@H](C)O)[C@@H](C)O)C(C)C)[C@@H](C)O)C(=O)N[C@H](C(=O)N[C@@H](CCCCN)C(=O)N[C@@H](CC(N)=O)C(=O)N[C@@H](C)C(=O)N[C@@H](Cc1ccc(O)cc1)C(=O)N[C@@H](CCCCN)C(=O)N[C@@H](CCCCN)C(=O)NCC(=O)N[C@@H](CCC(=O)O)C(=O)O)[C@@H](C)CC | 2.8% [at 6.83 µM] (inactive) | –
CCCCC[C@H](O)/C=C/C=C\CCCCCCCC(=O)O | – | inactive
CC(=O)O[C@H](CC(=O)O)C[N+](C)(C)C | -4.89% (inactive) | –
C=C1/C(=C\C=C2/CCC[C@]3(C)C([C@H](C)CCCC(C)(C)O)CC[C@@H]23)C[C@@H](O)C[C@@H]1O (stereo not given in full) | 14.5% [at 6.83 µM] (inactive) | –
C=C1CC[C@H](O)C/C1=C/C=C1\CCC[C@]2(C)C([C@H](C)CCCC(C)(C)O)CC[C@@H]12 (stereo not given in full) | – | inactive
C[C@H](N=C(NC#N)Nc1ccncc1)C(C)(C)C | 12.8% (inactive) | –
OC[C@H]1OC([S-])[C@H](O)[C@@H](O)[C@H]1O.[Au+] (stereo not given in full) | 7.7% (inactive) | –
CNc1cc2c(Nc3cccc(Br)c3)ncnc2cn1 | -5.8% (inactive) | –
